# According to PubChem BioAssay AID504848 (National Center for Advancing Translational Sciences (NCATS), 2011):
# Screen size: about 2,300 compounds; about 1,400 (61%) were called active. Roughly 29% stayed inconclusive and do not appear here. Calls come from the whole dose curve; as a rule, active = well fitted inhibition curve with a large enough effect; inconclusive = small, poorly fitted or top-dose-only effect, or effect the other way; inactive = no such curve, though single readings can be large or run the other way. The set was probably picked from earlier hits. The list shows a part of the results.
# Test: Confirmation screen for delayed death inhibitors of the malarial parasite plastid, 96 hour incubation; note: nearly all actives have a fitted effect of over 60% in size
# Settings: P. falciparum luciferase growth in erythrocytes; series mostly up to 28.7 µM
# In short: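 Erythrocytes infected with luciferase-expressing P. falciparum (2% hematocrit, 0.1% parasitemia final) in RPMI 1640 with 0.5% Albumax, exposed to compounds 96 h at 37 C, 5% CO2. Growth inhibition read as decreased luciferase luminescence.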
# Potency is the fitted concentration of half-maximal effect.
row,SMILES,Potency
1,O=C(O)c1ccc(O)cc1O,2.51 µM (active)
2,Cc1ccccc1C(=O)Nc1ccc2c(c1)CCCN2C(=O)c1cccs1,12.6 µM (active)
3,CCCNC(=O)COc1coc(CN2CCN(c3cccc(Cl)c3)CC2)cc1=O,10 µM (active)
4,O=C(O)c1ccc(C=C(c2nc3ccccc3s2)c2nc3ccccc3s2)cc1,15.8 µM (active)
5,COc1ccc(N(C)S(=O)(=O)c2cccc(C(=O)NCc3ccc(C)cc3)c2)cc1,14.1 µM (active)
6,CN1CCN(c2ccccc2NC(=O)c2cccc(OCc3ccccc3)c2)CC1,1.78 µM (active)
7,CCc1ccccc1Nc1nc(N)nc(COC(=O)CCC(=O)c2ccc(F)cc2)n1,2.51 µM (active)
8,CCOC(=O)CNC(c1ccccc1)c1cc(Br)ccc1NC(=O)CCN1CCOCC1 (centres undefined),11.2 µM (active)
9,O=C(Nc1ccccc1)N1CCC(O)(c2cccc(C(F)(F)F)c2)CC1,12.6 µM (active)
10,Cc1ccc(C(=O)NCCc2nnc3ccc(SCC(=O)NCc4ccc(F)cc4)nn23)cc1,7.94 µM (active)
11,O=C(O)CCNS(=O)(=O)c1cccc(Br)c1,inactive
12,Cc1cc(C)c(NC(=O)c2cccc3c2C(=O)N(C2CCCCC2)C3)c(C)c1,7.94 µM (active)
13,CCN1CCC(Nc2ccnc3cc(Cl)ccc23)CC1,0.158 µM (active)
14,CC(C)[C@H](NC(=O)N1CCn2c1nc1ccccc12)C(=O)N[C@H](C(=O)O)c1ccccc1,inactive
15,Cc1ccc(NC(=O)c2ccc3c(SCC(=O)O)c4c(nc3c2)CCCC4)c(Br)c1,7.94 µM (active)
16,COc1ccc(-c2nnc3ccc(SCC(=O)Nc4nc5ccc(C)cc5s4)nn23)cc1OC,0.158 µM (active)
17,S=c1nc2c(n[nH]1)c1ccccc1n2CCc1ccccc1,12.6 µM (active)
18,C#CCOCCOCCOCCNc1nc(N2CCN(C(=O)Cn3cc(CC(C)O)nn3)CC2)nc(N2CCN(C(=O)[C@H]([C@@H](C)CC)n3cc(CCCN=C(N)N)nn3)CC2)n1 (some centres undefined),1 µM (active)
19,OC(c1cc(C(F)(F)F)nc2c(C(F)(F)F)cccc12)C1CCCCN1 (centres undefined),0.0501 µM (active)
20,CN(CCCN1c2ccccc2CCc2ccccc21)CC(=O)c1ccc(Cl)cc1,12.6 µM (active)
21,O=C(Nc1ccc(N2CCOCC2)c(Cl)c1)c1cc2ccccc2o1,2.82 µM (active)

row,SMILES,Potency
1,CC(CN1CCC(n2nccc2NC(=O)c2ccccc2Cl)CC1)c1ccccc1 (centres undefined),10 µM (active)
2,Cc1ccc(S(=O)(=O)N(Cc2ccccc2)c2ccccc2C(=O)Nc2ccccc2C(=O)NCc2ccco2)cc1,2.24 µM (active)
3,Cc1ccc(NC(=O)CN2C(=O)S/C(=C\c3ccccn3)C2=O)cc1C,inactive
4,COc1cc(Cn2nnc3ccccc32)ccc1O,11.2 µM (active)
5,Fc1ccc(Nc2nc(N3CCOCC3)nc(N3CCOCC3)n2)cc1,12.6 µM (active)
6,O=C(N/N=C/c1ccccn1)c1cc([N+](=O)[O-])cc([N+](=O)[O-])c1,3.16 µM (active)
7,Cc1ccc(N2C(=O)N3[C@H](c4ccc(F)cc4)[C@@H]4C(=O)N(C5CCCCC5)C(=O)[C@@H]4[C@]3(Cc3ccccc3)C2=O)cc1,5.62 µM (active)
8,Cc1oc(-c2ccccc2Cl)nc1Cn1cccc1C1=NC(c2ccccc2)CO1 (centres undefined),12.6 µM (active)
9,N#Cc1ccccc1S(=O)(=O)N1CCC(C(=O)NCc2ccccc2CN2CCCC2)CC1,14.1 µM (active)
10,Cc1oc(=O)c(NC(=O)c2ccc(Cl)cc2)cc1C(=O)c1ccccc1,inactive
11,Cc1ccc(NC(=O)c2cc(C(C)(C)C)nn2Cc2ccccc2)cc1,12.6 µM (active)
12,O=S1(=O)C=C(Sc2nc3cc(Cl)ccc3o2)c2ccccc21,4.47 µM (active)
13,COC(=O)Nc1ccc2c(c1)N(C(=O)CCCl)c1ccccc1S2,12.6 µM (active)
14,CCOC(=O)C1CCN(C(=O)CCc2nnc3ccc(NCc4ccco4)nn23)CC1,5.01 µM (active)
15,CS(=O)(=O)Nc1ccc(C2=NN(C(=O)c3ccco3)C(c3ccc(F)cc3)C2)cc1 (centres undefined),10 µM (active)
16,Cn1c(=O)oc2cc(S(=O)(=O)NCCC(=O)NCc3ccc(F)cc3)ccc21,12.6 µM (active)
17,CCCc1c(C)c2cccc(C)c2[nH]c1=O,inactive
18,COc1ccc(CN(CCC(c2ccccc2)c2ccco2)C(=O)c2ccco2)cc1 (centres undefined),8.91 µM (active)
19,Cc1ccccc1NC(=O)CCCn1nc(C)c2c(C)n(-c3ccccc3)nc2c1=O,10 µM (active)
20,COC1C(OC(=O)/C=C/C=C/C=C/C=C/C(=O)O)CCC2(CO2)C1C1(C)OC1CC=C(C)C (centres undefined),0.0501 µM (active)
21,CO[C@H]1OC2O[C@@]3(C)CC[C@H]4[C@H](C)CC[C@@H]([C@H]1C)[C@@]24OO3 (some centres undefined),0.0631 µM (active)

row,SMILES,Potency
1,Cc1ccccc1C1c2[nH]c3ccccc3c2CCN1Cc1cccn1-c1ncccn1 (centres undefined),14.1 µM (active)
2,CSC1=NC(C)(C)C=C(/C=C/c2c(Cl)cccc2Cl)N1,10 µM (active)
3,Cc1c(OCC(=O)NCC(O)c2ccccc2)ccc2c3c(c(=O)oc12)CCC3 (centres undefined),10 µM (active)
4,Cc1nn(-c2ccccc2)c(N2CCCC2)c1/C=N/NC(=S)Nc1ccccc1F,12.6 µM (active)
5,COc1cccc(S(=O)(=O)NCc2ccc(C(=O)NCc3ccccn3)cc2)c1,inactive
6,COC(=O)c1c(NC(=O)c2cccc(N3C(=O)CCC3=O)c2)sc2c1CCN(C(C)=O)C2,11.2 µM (active)
7,C/C(=N\NC(=S)Nc1cccc(C)c1)c1ccccc1,11.2 µM (active)
8,COc1cc(-c2nnc(NC(=O)CCS(=O)(=O)c3ccccc3)o2)cc(OC)c1OC,12.6 µM (active)
9,COCCNC(=O)CCCCCN1C(=O)CCC1=O,inactive
10,CCOC(=O)c1ccc(NC(=O)c2c(Cl)cc(C)nc2C)cc1,12.6 µM (active)
11,CN(C)c1ccc(CNc2ncnc3sccc23)cc1,inactive
12,Cc1nc(-c2ccc(S(=O)(=O)N3CCCN(CCc4ccccc4)CC3)s2)cs1,3.55 µM (active)
13,Cc1ccc(C(=O)NCCn2ccc3ccccc32)cc1[N+](=O)[O-],inactive
14,Cc1c(C(c2ccc(Br)cc2)c2c(C)n(C)n(-c3ccccc3)c2=O)c(=O)n(-c2ccccc2)n1C,11.2 µM (active)
15,NC(=O)C1CCN(CC(=O)Nc2cccc(C(=O)Nc3cccc(C(F)(F)F)c3)c2)CC1,1.12 µM (active)
16,COc1ccc(CCNC(=O)c2cc3c(=O)n4cccc(C)c4nc3n(Cc3ccco3)c2=N)cc1OC,11.2 µM (active)
17,CSc1ccccc1OCc1cc(C(=O)NCCn2ccnc2C)no1,inactive
18,S=c1[nH]nc(COc2ccccc2)n1/N=C/C(Cl)=C/c1ccccc1,12.6 µM (active)
19,CCN1C(=O)[C@@H]2Cc3c([nH]c4ccccc34)C(c3ccc(OC)cc3)N2C1=S (some centres undefined),11.2 µM (active)
20,O=S(=O)(c1ccc(Cl)c(Cl)c1)c1snnc1-c1ccccc1,7.94 µM (active)
21,C=CCNC(=O)c1onc(CSc2cccc(C)c2)c1C(=O)O,inactive

row,SMILES,Potency
1,CC(c1ccco1)N(C(=O)c1cc(Cl)cc(Cl)c1)c1ccccn1 (centres undefined),12.6 µM (active)
2,NC(=O)CC(NC(=O)c1ccccc1)c1ccc(N2CCN(c3ccccc3)CC2)c([N+](=O)[O-])c1 (centres undefined),12.6 µM (active)
3,COc1ccc(-c2nc(N3CCN(C)CC3)sc2-c2ccc(OC)cc2)cc1,12.6 µM (active)
4,COc1ccc(-n2c(C)cc(C(=O)COC(=O)Cc3n[nH]c(=O)c4ccccc34)c2C)cc1,3.55 µM (active)
5,CC(C)(C)c1nc(SCC(=O)Nc2nc3c(s2)CCCC3)c2ccccc2n1,2 µM (active)
6,COc1ccc2cc3[n+](cc2c1OC)CCc1cc2c(cc1-3)OCO2,0.501 µM (active)
7,O=C(Nc1ccc(F)cc1)c1ccc(CN2CCc3ccccc3C2)cc1,12.6 µM (active)
8,CSc1c(CC(=O)Nc2ccccc2)n(C)c2ccccc12,8.91 µM (active)
9,COc1cccc(/C=N/NC(=O)c2nc(-c3ccccc3)cc(-c3ccccc3)n2)c1O,7.94 µM (active)
10,Cc1nn(-c2ccccc2)c(C)c1NC(=O)COC(=O)[C@@H](NC(=O)c1ccccc1)C(C)C,inactive
11,C[C@H]1[C@@H](OC(=O)CCC(=O)O)OC2OC3(C)CC[C@H]4[C@H](C)CC[C@@H]1[C@@]24OO3 (some centres undefined),0.0355 µM (active)
12,CC(C)n1nc(C(=O)Nc2cccc(S(=O)(=O)NCc3ccco3)c2)c2ccccc2c1=O,7.94 µM (active)
13,O=C(NCc1ccccc1)C1=C[C@@H](c2coc3ccccc3c2=O)C[C@@H](OCc2ccc(CO)cc2)O1,7.08 µM (active)
14,CC(C)C(=O)N1CCN(c2ccc(NC(=O)c3ccc([N+](=O)[O-])o3)cc2)CC1,4.47 µM (active)
15,O=C(O)c1nn(CCSc2ccccc2F)c(=O)c2ccccc12,inactive
16,CCc1ccc(-c2cn(C3CCCCC3)c(=S)[nH]2)cc1,6.31 µM (active)
17,CC(C)(C)Sc1ccc([N+](=O)[O-])cc1C(=O)Nc1ccncc1,2.51 µM (active)
18,CCOC(=O)N1CCN(CC(=O)c2ccc(O)cc2O)CC1,17.8 µM (active)
19,O=C(C[n+]1cccc(CNC(=O)c2ccc(OC(F)F)cc2)c1)Nc1ccc(SC(F)F)cc1,1 µM (active)
20,CC[n+]1ccccc1/C=C/c1ccc(N(C)C)cc1,1.58 µM (active)
21,CCCc1c(CC)c(=N)c2ccccc2n1C,0.0316 µM (active)
